# Laboratory results from ChEMBL document CHEMBL3988442, “University of Dundee, Small-Polar-MMV Screening Library” (2021).
# Hit rate of the full screen: of about 48,000 compounds, about 13,000 (27%) showed an effect of 50% or more. The list shows a part of the results.
# Tested on: Wolbachia pipientis
# Assay: Anti-Wolbachia Cell-Based Screen
# Assay type: functional
# Parameters: scale not given: in the data most compounds retested in dose-response had high values
# Settings: 5 µM
row,SMILES,Percent Effect
1,c1csc(-c2noc(CC3CCCO3)n2)c1 (stereo not drawn),5.637%
2,Cc1cnc(N2Cc3cnn(Cc4ccc(F)cc4)c3C2)nc1N(C)C,15.57%
3,O=C(O)C(F)(F)F.O=C(O)C(F)(F)F.O=C(O)C(F)(F)F.c1cnc(NCc2noc3c2CN(CCN2CCCC2)CC3)nc1,-9.81%
4,Cn1c(C(=O)N2CCC(CC(N)=O)CC2)c(Cl)c2ccccc21,-9.644%
5,CC(=O)Nc1ccc(Oc2ccc3c(c2)OCO3)nc1,99.6%
6,O=C(c1ccn[nH]1)N1CCCC(n2cncn2)C1 (stereo not drawn),8.656%
7,Cc1nc(COCc2cnc3n2CCN(C2CCC2)C3C)cs1.O=C(O)C(F)(F)F (stereo not drawn),1.124%
8,CC(C)c1ccc(CS(=O)(=O)Cc2nc(N)nc(N(C)C)n2)cc1,-6.914%
9,COC(=O)NCCCn1ccnc1-c1ccccc1,181.6%
10,CCCN1CCC2(C1)c1ccccc1S(=O)(=O)N2C.O=C(O)C(F)(F)F (stereo not drawn),-10.43%
11,Fc1cccc(-c2nc(CN3CCOC(Cn4cccn4)C3)co2)c1 (stereo not drawn),1.83%
12,CCNC(=O)[C@@H]1CCCN1[C@@H](C(=O)NC)c1ccccc1.Cl,1.454%
13,Cc1cc(C(=O)N2CCN[C@H](C)C2)c2ccc(F)cc2n1,95.19%
14,Cc1ccoc1C(=O)N1C[C@@H]2COC[C@]2(COCc2cccnc2)C1.O=C(O)C(F)(F)F,-8.448%
15,O=C(NCCn1ccnc1)N1CCN(Cc2ccco2)CC1,103.9%
16,COc1ccccc1OCc1cc(C(=O)N2[C@H](C)CC[C@@H]2C)n[nH]1,-29.7%
17,O=C(NC1CCCc2c1[nH]c1ccc(F)cc21)c1n[nH]c2c1CCC2 (stereo not drawn),132.4%
18,Cc1cc(C)n(CC2CCCN2CCS(=O)(=O)c2ccccc2)n1 (stereo not drawn),-8.876%
19,CC(C)(C)NC(=O)C1CCCCN1Cc1nccn1CC(F)(F)F (stereo not drawn),-2.197%
20,Cc1nc2c(NC(CC(C)(C)C)c3cccnc3)ncnc2o1 (stereo not drawn),-3.479%
21,CC(CNS(N)(=O)=O)Oc1ccc(Cl)cc1 (stereo not drawn),-13.16%
22,O=C(CCN1CCCC1=O)NCc1cccnc1Oc1ccccc1,-4.21%
23,CC(O)CN1CCC(CN(C)Cc2cc(C#N)ccc2F)CC1 (stereo not drawn),-5.082%

row,SMILES,Percent Effect
1,Cc1ccc(CCC(=O)N2CCC(Nc3cccnn3)CC2)cc1,118.9%
2,Cc1cc(C)cc(N(C)S(=O)(=O)c2cc3c(c(C(=O)O)c2)OCCO3)c1,-3.92%
3,CNC(=O)c1cccc(CNC2CCSc3c(Cl)cccc32)c1 (stereo not drawn),-5.902%
4,CCc1cc(CN(C)C(=O)C2CC(=O)N(c3cccc(O)c3)C2)on1 (stereo not drawn),-10.41%
5,C[C@@H](NCc1cccc(Cl)c1)c1onc(-c2ccccc2)c1C(=O)O,-2.837%
6,Cc1cccc(OCCNC(=O)Cn2ccc(C)cc2=O)c1,104.8%
7,CS(=O)(=O)N1CCCC(n2nnn(-c3ccccc3)c2=O)C1 (stereo not drawn),149.4%
8,C=C(C)CN(CC)C(=O)c1cc(F)ccc1N1CCN(C)CC1,106.7%
9,COC(=O)C1CCCCN1C(=O)c1ccc(N(C)C)cc1F (stereo not drawn),-10.97%
10,Cc1ccc(C(=O)NCc2ccc(N3CCNC(=O)C3)c(F)c2)cc1,-3.953%
11,CCc1cnc(CNc2ccc(C(=O)NCc3ccco3)cc2C)o1,4.048%
12,COC(=O)N1CC[C@@]2(O)CCCC[C@H]2[C@@H]1c1ccc2c(c1)OCO2,122.6%
13,Cc1ccc2[nH]c(=O)cc(C(=O)NCCCn3nccc3C3CC3)c2c1,-8.543%
14,Cc1ccc(C(=O)N2CCC(c3nccn3C(C)C)CC2)c(=O)[nH]1,4.246%
15,Cc1nc(C(C)C)ncc1C(=O)N1CCc2c(nc(N(C)C)[nH]c2=O)C1,-2.755%
16,CCOCc1nc2c(c(NC(CC)c3ccncc3)n1)CCNCC2 (stereo not drawn),-23.76%
17,COc1cc(C(=O)O)ccc1OCC(=O)NC(C)c1ccc(F)cc1 (stereo not drawn),2.572%
18,CCNC(=O)[C@@H]1C[C@H](NC(=O)c2cc(=O)[nH]c3ccc(C)cc23)CN1C,116.2%
19,CN1Cc2ccccc2CC2(CCN(C(=O)[C@H]3CCCO3)CC2)C1=O,-50.23%
20,COCc1nc(N2CC[C@H](N(C)C)C2)c2cnn(C)c2n1,102.3%
21,COc1cc(F)cc(NC(=O)NCc2cccc(N(C)C)n2)c1,5.244%
22,Nc1cc(CC2COc3ccccc3C2)ccn1 (stereo not drawn),-18.54%
23,CC(C)N1CCN2C(=O)N(C3CCCCC3)C[C@H]2C1,0.5796%

row,SMILES,Percent Effect
1,CN(C)Cc1nc(C(C)(C)NC(=O)c2ccc3ccccc3c2)no1,-5.67%
2,Cc1cc(C(=O)N2CCCC(C)C2)ccc1NCc1nc(C2CC2)no1 (stereo not drawn),111.9%
3,Cc1cc2cc(C(=O)N[C@@H]3CC[C@@H](N4CCCC4)[C@@H]3O)ccc2o1,117.2%
4,CN1CCC2(CC1)CC(NC(=O)c1csnn1)c1ccccc1O2.O=C(O)C(F)(F)F (stereo not drawn),-8.669%
5,COCCOC[C@]1(CNCc2cccc(OC)c2)C[C@@H](O)[C@@H](O)C1.Cl,2.999%
6,Cc1sc(NC(=O)CN2CCCC(c3ncc[nH]3)C2)c(C)c1C (stereo not drawn),13.59%
7,CCc1c(C)nc2n(c1=O)CC(C(=O)Nc1nccs1)CS2 (stereo not drawn),17.24%
8,Cc1cccc(-c2nc(CN(Cc3cccs3)CC3CCCO3)no2)c1 (stereo not drawn),0.4556%
9,O[C@@H]1CN(CC2CC2)CC[C@H]1N1CCN(c2ccccc2F)CC1,4.313%
10,CCn1cnnc1CNC(=O)c1ccc(Br)cc1F,-45.58%
11,CC(C)(C)CN1CCN2C(=O)N(C3CCCCC3)C[C@H]2C1,-7.444%
12,CN(Cc1ccsc1)C(=O)Nc1ccc(S(=O)(=O)N(C)C)cc1,5.237%
13,CN(C)c1ccc(C(=O)NCc2csc(Br)c2)cn1,132.1%
14,CN(Cc1nccn1C)S(=O)(=O)c1cccc(C#N)c1,5.7%
15,CCn1ncnc1CN1CCc2[nH]cnc2C1CCc1ccccc1 (stereo not drawn),5.135%
16,Cc1cc(C(=O)N2CCN(c3nc4ccccc4s3)CC2)no1,133.9%
17,CCc1cc(C(=O)N2CCCn3nc(CCC(=O)O)cc3C2)cs1,-7.139%
18,CC(=O)N1CCC2(CC1)CN(CC(C)C)CC21CCNC1=O.O=C(O)C(F)(F)F (stereo not drawn),-42.64%
19,Cc1cc(C(=O)NCCN2CCCC(C)C2)nn1C(C)(C)C (stereo not drawn),95.43%
20,COc1ccc(C(=O)N2C[C@H]3CC[C@@H]2CN(C)C3)cc1Cl,-11.94%
21,Cc1ccc(C(N)=O)c(N2C[C@H]3OC(=O)N(C4CCCC4)[C@H]3C2)n1,112.7%
22,COCC(=O)N1CC(C(=O)NCC2CC2)C2(CCOCC2)C1 (stereo not drawn),104.6%
23,COc1ncccc1NC(=O)N1CCC(C(=O)NC(C)C)CC1,0.676%

row,SMILES,Percent Effect
1,CC(Nc1cccc(Oc2ccc(C#N)cn2)c1)C(=O)NC1CC1 (stereo not drawn),4.844%
2,c1nc(C2CCCCO2)ncc1CN1CCOCC1 (stereo not drawn),157.1%
3,Cc1nc(-c2ccc(C(=O)O)cc2)cc(C2CCN(C(C)C)CC2)n1,130.3%
4,Cc1cc(C)n(Cc2cc(C(=O)N3CCCC3c3nccs3)n[nH]2)n1 (stereo not drawn),147.1%
5,O=C(NCCO)Nc1c(F)cccc1Oc1ccccc1,2.837%
6,COCC(=O)N1CCC(Nc2ccnc3ccc(Cl)cc23)CC1,-6.533%
7,O[C@@H]1C[C@H]2CN(Cc3ccccc3)[C@H](Cc3ccccc3)CN2C1,111.3%
8,CCCn1nccc1C(=O)N1CCN(C(=O)C2CC2)[C@@H]2CS(=O)(=O)C[C@@H]21,17.33%
9,Cc1csc(C(=O)N2CC[C@H](Oc3cccnc3C)[C@@H](O)CC2)c1,110.7%
10,O=C(O)C(F)(F)F.O=C(O)C(F)(F)F.c1cncc(COCc2nnc3n2CCN(Cc2ccsc2)C3)c1,-0.7002%
11,Cc1nc(CN2C[C@@H]3CCCO[C@@H]3[C@H](NC(=O)CC3CC3)C2)cs1.O=C(O)C(F)(F)F,-2.843%
12,NC(=O)CN1CCN(c2ccnc3c(F)ccc(F)c23)CC1,3.08%
13,Cc1nc[nH]c1-c1nccn1-c1ccc(C(N)=O)c(N2CCCC2)c1,8.513%
14,CS(=O)(=O)N1C[C@@H]2CC[C@H](C1)N(Cc1cscn1)C2=O,-6.714%
15,Fc1ccccc1OC1CCN(CCn2cc3ccccc3n2)CC1,96.15%
16,CC(C)(C)CNC1(Cc2cc(C(C)(C)O)on2)COC1,-22.48%
17,O=C(O)C(F)(F)F.O=C(c1cccc(F)c1)N1CC[C@H]2[C@H]1CCN2CC1CCOCC1,-10.34%
18,O=C(Nc1ccc(-n2ccnc2)c(F)c1)C1CCN(C(=O)C2CC2)CC1,-14.41%
19,CC(C)c1cc(=O)[nH]c(-c2ccccc2CN2CCC(C)(C)C2)n1,32.6%
20,Cc1csc(Nc2cc(C3CN(c4ccncn4)C3)nc(C)n2)n1,120.5%
21,CSCCCNc1nccc(-c2cc(C(=O)O)ccn2)n1,-11.9%
22,C[S+]([O-])c1ccc(CNc2ccc(F)cc2OC(F)F)cc1 (stereo not drawn),0.9094%
23,CN1N=C(C(=O)Nc2cc(F)ccc2OCC2CCCO2)CCC1=O (stereo not drawn),0.7919%

row,SMILES,Percent Effect
1,Cc1csc(CNC(=O)NC2CCCN(S(C)(=O)=O)C2)n1 (stereo not drawn),-1.577%
2,Cn1ccc2ccc(C(=O)N3CCC[C@H]3C(=O)N3CCOCC3)cc21,12.68%
3,O=c1c2cccc(C(F)(F)F)c2ncn1CCN1CCNCC1,-10.29%
4,Cc1ccc(OCC(=O)Nc2cnccc2SCCCO)cc1C,-7.18%
5,Cc1occc1C(=O)N1CCC2(CCC(=O)N(CC(N)=O)C2)CC1,0.6674%
6,COCCN(C)C[C@@H]1CN(C(=O)C(C)(C)c2ccccc2)C[C@@H]1CO,115.8%
7,CC(=O)N1CCCC(C(=O)NCc2noc(Cc3ccccc3)n2)C1 (stereo not drawn),10.7%
8,CC(C)(C)C(=O)N1CCC(c2noc(C3CCC(=O)N3)n2)CC1 (stereo not drawn),136.3%
9,COc1cccc(C2CN(CCc3ccncc3)CCO2)c1 (stereo not drawn),114.5%
10,COc1ccc(C)cc1CNC(=O)C1=NN(c2ccccc2)C(=O)CN1,14.16%
11,CN1CCN(Cc2ccccc2Oc2nccc3occc23)CC1,2.64%
12,Cc1nnsc1CN(C)Cc1ccc(C(=O)Nc2sccc2C#N)cc1,-8.441%
13,O=C(CN1CCCC(c2ncc[nH]2)C1)NCC(F)(F)F (stereo not drawn),-4.538%
14,Cn1c(=O)oc2ccc(NC(=O)N3CCOCC3)cc21,0.8661%
15,Cn1nnnc1SCCNC(=O)C1CCN(C(=O)C2CC2)CC1,0.3316%
16,CN(C(=O)CC1=CCCCC1)C1CCCN(CCc2ccccc2)C1 (stereo not drawn),7.677%
17,O=C1CCC2(CCCN(c3ncc(F)cn3)CC2)N1CC1CC1 (stereo not drawn),-5.991%
18,Cc1ccc(-n2nnc(CC(=O)N3CCSCC3)c2C)cc1,7.911%
19,CC(C)(CNC(=O)C1CCCN(C(N)=O)C1)c1cccc(Cl)c1 (stereo not drawn),-3.245%
20,Cc1nc(N2CCOCC2)nc2c1CN(C(=O)Cc1ccccn1)CC2,6.226%
21,COCCN1C(=O)[C@H]2CC[C@@H]1CN(Cc1nnc(-c3ccccc3)o1)C2,112.1%
